Targets with the largest changes are over-represented here; the source holds about 21,000 in all.
Compound: CC1Cc2ccccc2N1C(=O)C1CCCN(C1)C(=O)CCl (mixture of isomers) [TRIM25 ligand 11 (diastereomer mixture)]
Assay: probe-labelled cysteine peptide fold change vs DMSO (competition) (log2 fold change); higher = less target engagement (more negative = stronger competition)
Conditions: THP-1, incubation time: 4 h
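Also: competitive chemoproteomic profiling in live THP-1 cells with an iodoacetamide desthiobiotin (IA-DTB) probe, comparing probe-labelled peptide intensities in compound-treated cells against DMSO-treated controls.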

UniProt P29372, sequence (P29372 whole entry, looked up): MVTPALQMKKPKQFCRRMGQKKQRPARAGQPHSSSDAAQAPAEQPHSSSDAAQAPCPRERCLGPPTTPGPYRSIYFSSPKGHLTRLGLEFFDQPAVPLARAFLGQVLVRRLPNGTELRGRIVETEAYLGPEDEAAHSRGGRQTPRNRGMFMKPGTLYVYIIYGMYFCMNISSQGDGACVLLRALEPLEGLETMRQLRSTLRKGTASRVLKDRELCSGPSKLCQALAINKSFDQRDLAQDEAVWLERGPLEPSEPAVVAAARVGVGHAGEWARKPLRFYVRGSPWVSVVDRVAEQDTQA
UniProt P42695, sequence (P42695 whole entry, looked up): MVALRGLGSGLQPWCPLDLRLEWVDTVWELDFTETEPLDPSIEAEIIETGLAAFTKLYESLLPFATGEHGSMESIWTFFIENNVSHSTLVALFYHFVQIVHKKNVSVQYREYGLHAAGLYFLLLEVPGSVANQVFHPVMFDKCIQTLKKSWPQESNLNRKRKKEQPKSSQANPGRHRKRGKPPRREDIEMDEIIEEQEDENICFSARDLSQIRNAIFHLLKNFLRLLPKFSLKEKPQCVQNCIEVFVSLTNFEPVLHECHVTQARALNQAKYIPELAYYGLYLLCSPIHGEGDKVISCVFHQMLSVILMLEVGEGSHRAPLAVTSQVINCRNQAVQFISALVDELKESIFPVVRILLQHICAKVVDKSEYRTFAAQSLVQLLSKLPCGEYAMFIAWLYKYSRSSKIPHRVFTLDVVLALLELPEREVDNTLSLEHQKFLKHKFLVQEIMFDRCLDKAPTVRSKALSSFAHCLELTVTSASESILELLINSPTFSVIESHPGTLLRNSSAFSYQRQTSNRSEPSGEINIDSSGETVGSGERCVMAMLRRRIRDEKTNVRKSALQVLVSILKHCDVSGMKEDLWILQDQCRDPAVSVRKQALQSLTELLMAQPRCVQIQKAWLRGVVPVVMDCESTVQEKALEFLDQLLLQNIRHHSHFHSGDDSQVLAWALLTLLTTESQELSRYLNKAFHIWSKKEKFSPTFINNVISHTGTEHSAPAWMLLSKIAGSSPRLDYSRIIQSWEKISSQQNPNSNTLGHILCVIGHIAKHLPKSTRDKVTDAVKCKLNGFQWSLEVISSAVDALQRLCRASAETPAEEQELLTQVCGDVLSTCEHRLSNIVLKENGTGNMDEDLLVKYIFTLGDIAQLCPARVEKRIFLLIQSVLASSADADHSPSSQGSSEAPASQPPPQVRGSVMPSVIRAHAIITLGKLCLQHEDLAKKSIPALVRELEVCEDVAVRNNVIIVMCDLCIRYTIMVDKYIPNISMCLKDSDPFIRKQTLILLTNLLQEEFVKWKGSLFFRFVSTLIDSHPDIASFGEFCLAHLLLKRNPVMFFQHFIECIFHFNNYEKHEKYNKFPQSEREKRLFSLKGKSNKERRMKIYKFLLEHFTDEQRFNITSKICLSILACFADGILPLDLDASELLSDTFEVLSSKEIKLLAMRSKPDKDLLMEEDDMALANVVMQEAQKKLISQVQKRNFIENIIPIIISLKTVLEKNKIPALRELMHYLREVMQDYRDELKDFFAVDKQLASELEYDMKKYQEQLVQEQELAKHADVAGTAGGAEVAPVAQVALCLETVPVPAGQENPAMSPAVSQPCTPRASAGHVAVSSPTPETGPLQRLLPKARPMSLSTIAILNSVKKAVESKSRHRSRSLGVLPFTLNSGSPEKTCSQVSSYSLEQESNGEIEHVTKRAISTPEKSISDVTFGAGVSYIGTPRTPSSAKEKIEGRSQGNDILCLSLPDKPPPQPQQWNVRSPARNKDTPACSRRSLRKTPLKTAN
UniProt O60318, sequence (O60318 whole entry, looked up): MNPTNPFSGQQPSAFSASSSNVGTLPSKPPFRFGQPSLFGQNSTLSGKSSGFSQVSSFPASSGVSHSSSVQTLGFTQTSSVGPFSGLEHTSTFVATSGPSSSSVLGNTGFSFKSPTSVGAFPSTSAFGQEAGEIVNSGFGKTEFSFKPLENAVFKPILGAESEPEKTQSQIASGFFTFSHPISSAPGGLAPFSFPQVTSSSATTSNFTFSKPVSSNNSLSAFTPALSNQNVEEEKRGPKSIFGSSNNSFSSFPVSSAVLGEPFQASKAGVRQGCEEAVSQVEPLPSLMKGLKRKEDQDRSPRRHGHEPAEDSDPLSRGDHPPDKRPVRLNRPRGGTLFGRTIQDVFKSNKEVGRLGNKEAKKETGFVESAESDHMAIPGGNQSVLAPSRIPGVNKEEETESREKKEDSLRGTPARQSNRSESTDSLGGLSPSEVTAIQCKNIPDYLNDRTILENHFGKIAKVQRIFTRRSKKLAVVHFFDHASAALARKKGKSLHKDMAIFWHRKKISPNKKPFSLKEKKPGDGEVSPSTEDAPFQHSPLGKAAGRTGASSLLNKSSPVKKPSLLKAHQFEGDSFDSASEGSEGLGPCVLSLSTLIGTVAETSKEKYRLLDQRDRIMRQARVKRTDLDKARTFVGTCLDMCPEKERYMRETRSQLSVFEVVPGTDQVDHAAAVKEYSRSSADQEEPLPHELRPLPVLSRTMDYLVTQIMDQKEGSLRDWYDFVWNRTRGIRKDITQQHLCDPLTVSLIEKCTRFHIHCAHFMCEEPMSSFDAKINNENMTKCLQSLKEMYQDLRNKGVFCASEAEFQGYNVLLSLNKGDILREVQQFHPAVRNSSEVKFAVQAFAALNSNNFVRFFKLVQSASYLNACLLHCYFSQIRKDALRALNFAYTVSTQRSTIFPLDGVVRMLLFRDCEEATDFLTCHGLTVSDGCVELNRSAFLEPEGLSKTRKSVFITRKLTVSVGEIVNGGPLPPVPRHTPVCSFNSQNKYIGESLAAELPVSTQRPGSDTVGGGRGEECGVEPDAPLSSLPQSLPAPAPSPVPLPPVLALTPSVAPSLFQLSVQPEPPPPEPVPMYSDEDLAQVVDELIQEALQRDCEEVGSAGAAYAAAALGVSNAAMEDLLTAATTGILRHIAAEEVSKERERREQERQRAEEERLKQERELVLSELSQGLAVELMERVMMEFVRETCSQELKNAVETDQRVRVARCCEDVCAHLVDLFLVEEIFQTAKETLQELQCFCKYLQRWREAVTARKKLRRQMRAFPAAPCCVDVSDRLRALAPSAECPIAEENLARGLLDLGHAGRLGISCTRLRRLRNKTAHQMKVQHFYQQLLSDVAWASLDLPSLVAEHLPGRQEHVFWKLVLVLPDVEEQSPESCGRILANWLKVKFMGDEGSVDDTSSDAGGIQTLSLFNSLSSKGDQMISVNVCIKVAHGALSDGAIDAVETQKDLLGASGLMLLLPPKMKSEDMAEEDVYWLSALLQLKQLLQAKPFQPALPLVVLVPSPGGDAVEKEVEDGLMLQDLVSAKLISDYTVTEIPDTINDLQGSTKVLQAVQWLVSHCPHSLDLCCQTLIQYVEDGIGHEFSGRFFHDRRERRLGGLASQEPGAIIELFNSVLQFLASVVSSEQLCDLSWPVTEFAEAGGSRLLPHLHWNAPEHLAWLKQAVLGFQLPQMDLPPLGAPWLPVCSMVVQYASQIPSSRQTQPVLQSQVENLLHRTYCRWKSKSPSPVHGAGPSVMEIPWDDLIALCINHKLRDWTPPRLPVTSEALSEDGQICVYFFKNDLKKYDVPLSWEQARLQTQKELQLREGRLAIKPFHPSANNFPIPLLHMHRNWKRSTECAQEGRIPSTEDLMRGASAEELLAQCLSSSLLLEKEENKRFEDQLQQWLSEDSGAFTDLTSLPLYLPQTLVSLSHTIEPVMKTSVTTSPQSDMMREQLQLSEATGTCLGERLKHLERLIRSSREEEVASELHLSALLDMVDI
UniProt P48449, sequence (P48449 whole entry, looked up): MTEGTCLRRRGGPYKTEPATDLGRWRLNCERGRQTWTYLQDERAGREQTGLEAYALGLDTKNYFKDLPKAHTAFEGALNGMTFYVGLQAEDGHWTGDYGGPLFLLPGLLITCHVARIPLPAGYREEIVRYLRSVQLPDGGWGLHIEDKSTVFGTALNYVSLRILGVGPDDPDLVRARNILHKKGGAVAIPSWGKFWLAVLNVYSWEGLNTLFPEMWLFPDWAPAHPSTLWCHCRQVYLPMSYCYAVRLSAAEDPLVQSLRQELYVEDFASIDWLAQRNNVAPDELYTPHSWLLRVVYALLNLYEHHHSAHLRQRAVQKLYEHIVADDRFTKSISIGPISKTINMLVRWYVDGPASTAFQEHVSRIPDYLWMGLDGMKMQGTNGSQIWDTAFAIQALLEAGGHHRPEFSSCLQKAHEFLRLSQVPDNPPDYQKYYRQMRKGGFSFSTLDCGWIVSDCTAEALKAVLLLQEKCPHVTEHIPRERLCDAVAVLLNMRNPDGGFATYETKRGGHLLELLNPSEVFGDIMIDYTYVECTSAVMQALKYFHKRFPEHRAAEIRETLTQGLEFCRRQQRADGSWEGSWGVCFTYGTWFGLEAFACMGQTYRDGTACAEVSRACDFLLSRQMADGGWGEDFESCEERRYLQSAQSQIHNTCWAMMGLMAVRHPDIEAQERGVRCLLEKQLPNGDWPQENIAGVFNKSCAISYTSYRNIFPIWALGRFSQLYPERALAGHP
UniProt P54920, sequence (P54920 whole entry, looked up): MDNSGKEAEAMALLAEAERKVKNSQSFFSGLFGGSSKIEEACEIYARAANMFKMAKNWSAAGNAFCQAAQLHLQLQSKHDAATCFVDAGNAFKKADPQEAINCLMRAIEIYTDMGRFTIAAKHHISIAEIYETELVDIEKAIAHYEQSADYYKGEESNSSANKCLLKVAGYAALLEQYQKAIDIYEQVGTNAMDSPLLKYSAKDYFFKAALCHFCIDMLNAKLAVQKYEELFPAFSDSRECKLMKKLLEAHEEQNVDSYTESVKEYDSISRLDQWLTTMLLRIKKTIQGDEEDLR

Target | probe-labelled cysteine peptide fold change (10 µM) | probe-labelled cysteine peptide fold change (50 µM)
NCAPD3_P42695_143_CIQTLK (UniProt P42695) | 0.0922 | 0.12
LSS_P48449_484_LCDAVAVLLNMR (UniProt P48449) | -0.0996 | -0.128
MDN1_Q9NU22_3690_LLGSQLLACTLSHNTLFGEAPSDLMVKPDGPYDFYQHPNVPEAR (UniProt Q9NU22) | 0.00494 | 0.105
MDN1_Q9NU22_882_LFACMNPATDVGKR (UniProt Q9NU22) | -0.0968 | -0.078
MACF1_Q9UPN3_5309_DCDVQGLEHDMEEINAR (UniProt Q9UPN3) | 0.136 | -0.0387
METAP2_P50579_263_IIDCAFTVTFNPK (UniProt P50579) | 0.0495 | 0.114
LYAR_Q9NX58_6+9_VFFTCNACGESVKK (UniProt Q9NX58) | -0.135 | -0.2
MCM3AP_O60318_439_SESTDSLGGLSPSEVTAIQCK (UniProt O60318) | -0.0427 | -0.262
MSTO1_Q9BUK6_232_LHFYVEECDYLQGFQILCDLHDGFSGVGAK (UniProt Q9BUK6) | 0.183 | -0.0331
MAT1A_Q00266_34_ICDQISDAVLDAHLK (UniProt Q00266) | 0.555 | 0.255
LYST_Q99698_3649_LCYVQSLAGHK (UniProt Q99698) | 0.0365 | -0.124
MPG_P29372_56_AGQPHSSSDAAQAPAEQPHSSSDAAQAPCPR (UniProt P29372) | 0.193 | -0.822
MYH9_P35579_671_CIIPNHEKK (UniProt P35579) | -0.608 | -0.373
MECP2_P51608_429_GGSLESDGCPKEPAK (UniProt P51608) | -0.274 | -0.613
NAPA_P54920_103_KADPQEAINCLMR (UniProt P54920) | 0.0661 | 0.0556

— the supplement of paper PMC12067093, “Discovery and optimisation of a covalent ligand for TRIM25 and its application to targeted protein ubiquitination” (Chemical Science, 2025)
